Experimental findings from publication PMC7862700, “An all-to-all approach to the identification of sequence-specific readers for epigenetic DNA modifications on cytosine” are described below.

Common to all, as to assay: DAPPL (digital affinity profiling via proximity ligation, sequencing); 10 mM Tris-HCl pH 7.5, 50 mM NaCl, 1 mM DTT, 4% glycerol, room temperature, 30 min; GST-TFs on glutathione beads, 16-mer random dsDNA library, 0.1% formaldehyde crosslink after washing; high values mean tight binding
What all share (settings): protein: recombinant; tags: N-terminal GST; dsDNA, one strand shown

One experiment deals with T1, FLI1 (Homo sapiens, UniProt Q01543 1-452).
T1 sequence: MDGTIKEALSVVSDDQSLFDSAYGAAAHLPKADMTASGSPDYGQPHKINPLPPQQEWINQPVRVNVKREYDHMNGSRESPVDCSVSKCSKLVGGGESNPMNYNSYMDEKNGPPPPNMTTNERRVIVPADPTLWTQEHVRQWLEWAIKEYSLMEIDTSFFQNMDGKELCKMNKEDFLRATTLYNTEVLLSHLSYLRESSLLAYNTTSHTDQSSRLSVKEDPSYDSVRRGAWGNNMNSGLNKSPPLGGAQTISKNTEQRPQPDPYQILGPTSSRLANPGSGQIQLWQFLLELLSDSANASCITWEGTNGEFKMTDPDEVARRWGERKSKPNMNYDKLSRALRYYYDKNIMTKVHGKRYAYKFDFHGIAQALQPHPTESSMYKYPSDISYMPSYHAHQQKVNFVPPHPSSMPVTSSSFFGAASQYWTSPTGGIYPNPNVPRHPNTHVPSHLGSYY
In short, it runs like this: (§1)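 Human transcription factors were made in yeast as GST fusions, captured on glutathione beads and barcoded with DNA. With a tag-only sample included, the pool was incubated with 200 nmole of a random double-stranded 16-mer DNA library in Tris/NaCl/DTT/glycerol buffer at room temperature for 30 min, then crosslinked with 0.1% formaldehyde after washing, ligated by proximity, amplified and sequenced. For binding signal, each hexamer's read frequency for a factor is divided by its frequency for the tag-only sample.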

Another experiment has as its target T2, ELK1 (Homo sapiens, UniProt P19419 1-428).
T2 sequence: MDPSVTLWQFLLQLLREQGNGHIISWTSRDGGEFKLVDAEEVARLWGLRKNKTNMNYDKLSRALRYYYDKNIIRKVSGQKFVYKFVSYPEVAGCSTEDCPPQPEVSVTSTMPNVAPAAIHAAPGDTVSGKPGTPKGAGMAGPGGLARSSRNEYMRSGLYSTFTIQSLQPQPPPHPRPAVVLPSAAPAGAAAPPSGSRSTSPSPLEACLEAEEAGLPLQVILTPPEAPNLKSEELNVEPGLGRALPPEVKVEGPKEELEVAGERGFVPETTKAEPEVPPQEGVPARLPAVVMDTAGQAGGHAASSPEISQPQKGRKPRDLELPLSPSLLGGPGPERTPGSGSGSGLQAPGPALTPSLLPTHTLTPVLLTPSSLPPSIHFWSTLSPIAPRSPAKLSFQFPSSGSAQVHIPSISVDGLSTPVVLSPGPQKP
In short, it runs like this:
as §1

A further experiment deals with T3, GABPA (Homo sapiens, UniProt Q06546 1-454).
T3 sequence: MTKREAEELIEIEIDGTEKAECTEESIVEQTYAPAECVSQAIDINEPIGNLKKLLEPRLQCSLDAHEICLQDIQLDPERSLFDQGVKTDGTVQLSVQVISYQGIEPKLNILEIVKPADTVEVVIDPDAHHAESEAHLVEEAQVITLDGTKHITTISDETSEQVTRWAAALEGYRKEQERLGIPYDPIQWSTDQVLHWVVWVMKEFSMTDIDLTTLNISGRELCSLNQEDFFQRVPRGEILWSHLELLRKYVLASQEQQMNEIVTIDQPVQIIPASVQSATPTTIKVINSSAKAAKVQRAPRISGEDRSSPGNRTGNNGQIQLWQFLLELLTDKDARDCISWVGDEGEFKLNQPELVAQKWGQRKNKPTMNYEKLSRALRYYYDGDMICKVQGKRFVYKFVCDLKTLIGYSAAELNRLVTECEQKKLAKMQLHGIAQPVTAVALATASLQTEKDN
The essentials:
as §1

Another experiment addresses SPIB (Homo sapiens, UniProt Q01892 1-262). The essentials:
as §1

A further experiment has as its target T4, ELK3 (Homo sapiens, UniProt P41970 1-407).
T4 sequence: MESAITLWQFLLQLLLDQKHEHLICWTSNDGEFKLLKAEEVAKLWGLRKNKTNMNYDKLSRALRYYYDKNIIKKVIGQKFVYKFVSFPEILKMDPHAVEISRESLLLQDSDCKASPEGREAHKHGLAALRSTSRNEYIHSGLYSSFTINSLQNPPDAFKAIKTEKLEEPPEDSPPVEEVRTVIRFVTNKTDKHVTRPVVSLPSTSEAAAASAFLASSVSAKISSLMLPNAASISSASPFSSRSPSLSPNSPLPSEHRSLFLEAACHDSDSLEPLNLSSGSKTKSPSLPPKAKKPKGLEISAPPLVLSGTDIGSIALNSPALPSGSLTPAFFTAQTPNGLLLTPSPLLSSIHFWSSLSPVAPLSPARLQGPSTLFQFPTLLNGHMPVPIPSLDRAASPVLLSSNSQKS
The essentials:
as §1

Another experiment addresses ELF4 (Homo sapiens, UniProt Q99607 1-663). The essentials: as §1
For a further experiment, the target named is T5, ELK4 (Homo sapiens, UniProt P28324-2 1-405).
T5 sequence: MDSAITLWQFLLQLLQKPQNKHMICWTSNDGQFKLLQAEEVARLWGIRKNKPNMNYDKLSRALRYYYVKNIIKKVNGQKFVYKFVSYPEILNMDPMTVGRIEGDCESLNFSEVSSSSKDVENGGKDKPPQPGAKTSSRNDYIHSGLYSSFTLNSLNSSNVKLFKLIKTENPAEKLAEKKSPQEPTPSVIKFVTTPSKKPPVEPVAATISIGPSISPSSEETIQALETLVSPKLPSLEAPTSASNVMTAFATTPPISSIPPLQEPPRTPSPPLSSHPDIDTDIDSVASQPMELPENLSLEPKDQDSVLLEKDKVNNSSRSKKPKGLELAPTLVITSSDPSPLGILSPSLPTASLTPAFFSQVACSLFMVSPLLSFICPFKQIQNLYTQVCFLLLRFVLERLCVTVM
In short, it runs like this:
as §1

Another experiment concerns the target T6, ETV2 (Homo sapiens, UniProt O00321 1-342).
T6 sequence: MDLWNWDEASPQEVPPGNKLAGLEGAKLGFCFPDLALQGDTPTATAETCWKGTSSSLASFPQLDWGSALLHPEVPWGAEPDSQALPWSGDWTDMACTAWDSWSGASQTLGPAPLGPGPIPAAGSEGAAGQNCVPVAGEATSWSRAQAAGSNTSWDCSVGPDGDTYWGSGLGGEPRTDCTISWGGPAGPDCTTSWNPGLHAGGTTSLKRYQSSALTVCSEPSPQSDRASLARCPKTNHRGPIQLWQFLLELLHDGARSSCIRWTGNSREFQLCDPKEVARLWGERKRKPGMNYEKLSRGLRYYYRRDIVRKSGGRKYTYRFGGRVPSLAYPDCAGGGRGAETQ
The essentials:
as §1

In another experiment the target is T7, ELF3 (Homo sapiens, UniProt P78545 1-371).
T7 sequence: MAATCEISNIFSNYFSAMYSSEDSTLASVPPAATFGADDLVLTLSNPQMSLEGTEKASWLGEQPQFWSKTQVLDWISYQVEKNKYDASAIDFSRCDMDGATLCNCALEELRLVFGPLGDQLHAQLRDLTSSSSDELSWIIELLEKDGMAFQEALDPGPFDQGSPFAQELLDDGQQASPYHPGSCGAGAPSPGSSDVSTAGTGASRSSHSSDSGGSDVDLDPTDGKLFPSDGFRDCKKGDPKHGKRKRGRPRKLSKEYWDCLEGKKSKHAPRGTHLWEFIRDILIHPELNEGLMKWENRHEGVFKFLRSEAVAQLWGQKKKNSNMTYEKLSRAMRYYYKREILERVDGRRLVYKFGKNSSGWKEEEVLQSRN
In short, it runs like this:
as §1

In another experiment the target is ETV1 (Homo sapiens, UniProt P50549 1-477). In short, it runs like this: as §1
A further experiment concerns the target T8, ETV3L (Homo sapiens, UniProt Q6ZN32 1-361).
T8 sequence: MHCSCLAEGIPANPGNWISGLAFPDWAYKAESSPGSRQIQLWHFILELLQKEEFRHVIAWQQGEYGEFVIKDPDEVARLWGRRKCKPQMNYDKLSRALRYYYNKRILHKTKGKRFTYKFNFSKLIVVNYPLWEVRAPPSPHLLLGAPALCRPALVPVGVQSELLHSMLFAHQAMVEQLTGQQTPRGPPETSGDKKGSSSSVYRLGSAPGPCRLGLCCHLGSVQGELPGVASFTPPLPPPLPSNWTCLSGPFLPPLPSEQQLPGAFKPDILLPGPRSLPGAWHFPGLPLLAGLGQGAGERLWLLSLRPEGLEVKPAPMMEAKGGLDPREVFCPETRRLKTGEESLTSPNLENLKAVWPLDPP
In short, it runs like this:
as §1

The next experiment concerns the target T9, ETS2 (Homo sapiens, UniProt P15036 1-469).
T9 sequence: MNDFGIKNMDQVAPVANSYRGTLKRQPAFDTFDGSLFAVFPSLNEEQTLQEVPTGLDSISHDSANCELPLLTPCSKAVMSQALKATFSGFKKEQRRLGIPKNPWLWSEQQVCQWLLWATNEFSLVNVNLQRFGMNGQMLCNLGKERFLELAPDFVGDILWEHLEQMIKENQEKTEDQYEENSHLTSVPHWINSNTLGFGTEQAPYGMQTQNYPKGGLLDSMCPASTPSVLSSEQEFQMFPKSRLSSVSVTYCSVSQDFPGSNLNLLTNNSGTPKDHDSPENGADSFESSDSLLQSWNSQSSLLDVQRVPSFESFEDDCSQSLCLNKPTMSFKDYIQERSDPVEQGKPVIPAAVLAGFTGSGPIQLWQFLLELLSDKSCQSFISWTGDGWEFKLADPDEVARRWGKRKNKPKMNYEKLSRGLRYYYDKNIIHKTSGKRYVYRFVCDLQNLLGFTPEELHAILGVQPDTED
In short, it runs like this:
as §1

In a further experiment the target is ETV6 (Homo sapiens, UniProt P41212 1-452). In short, it runs like this: as §1
For the next experiment, the target named is ELF1 (Homo sapiens, UniProt P32519 1-619). In short, it runs like this: as §1
The target of the next experiment is T10, EHF (Homo sapiens, UniProt Q9NZC4 1-300).
T10 sequence: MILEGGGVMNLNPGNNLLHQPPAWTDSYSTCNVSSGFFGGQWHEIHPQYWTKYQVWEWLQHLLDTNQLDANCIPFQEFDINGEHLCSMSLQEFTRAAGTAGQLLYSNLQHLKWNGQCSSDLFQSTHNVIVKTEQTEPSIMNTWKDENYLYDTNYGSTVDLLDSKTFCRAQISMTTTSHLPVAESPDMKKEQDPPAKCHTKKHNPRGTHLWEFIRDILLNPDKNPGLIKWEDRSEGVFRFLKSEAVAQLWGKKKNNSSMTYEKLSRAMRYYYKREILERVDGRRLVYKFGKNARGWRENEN
The essentials:
as §1

A further experiment addresses T11, ETV7 (Homo sapiens, UniProt Q9Y603 1-341).
T11 sequence: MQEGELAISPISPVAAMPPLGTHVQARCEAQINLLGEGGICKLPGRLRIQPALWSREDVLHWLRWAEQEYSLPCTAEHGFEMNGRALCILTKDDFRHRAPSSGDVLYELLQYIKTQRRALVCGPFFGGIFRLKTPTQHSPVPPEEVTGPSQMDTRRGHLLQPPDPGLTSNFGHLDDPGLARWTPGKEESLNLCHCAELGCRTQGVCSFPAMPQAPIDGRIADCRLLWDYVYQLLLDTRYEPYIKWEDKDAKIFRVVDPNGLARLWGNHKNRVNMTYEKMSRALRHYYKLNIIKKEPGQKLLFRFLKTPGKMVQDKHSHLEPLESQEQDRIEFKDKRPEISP
The essentials:
as §1

Chain of ETV6 (P41212 whole entry): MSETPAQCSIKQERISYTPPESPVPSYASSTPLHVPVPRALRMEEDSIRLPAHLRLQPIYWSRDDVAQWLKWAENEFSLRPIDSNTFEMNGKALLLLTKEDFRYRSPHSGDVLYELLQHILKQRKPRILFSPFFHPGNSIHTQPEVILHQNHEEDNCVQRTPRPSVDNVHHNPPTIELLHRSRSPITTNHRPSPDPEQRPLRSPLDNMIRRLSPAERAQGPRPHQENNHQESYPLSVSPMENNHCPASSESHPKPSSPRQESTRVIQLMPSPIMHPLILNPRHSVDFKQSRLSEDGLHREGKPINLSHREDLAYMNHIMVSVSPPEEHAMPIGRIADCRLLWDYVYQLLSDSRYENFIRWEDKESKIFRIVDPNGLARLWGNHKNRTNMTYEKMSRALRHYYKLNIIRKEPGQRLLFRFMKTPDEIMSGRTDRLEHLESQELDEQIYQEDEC
Chain of ETV1 (P50549 whole entry): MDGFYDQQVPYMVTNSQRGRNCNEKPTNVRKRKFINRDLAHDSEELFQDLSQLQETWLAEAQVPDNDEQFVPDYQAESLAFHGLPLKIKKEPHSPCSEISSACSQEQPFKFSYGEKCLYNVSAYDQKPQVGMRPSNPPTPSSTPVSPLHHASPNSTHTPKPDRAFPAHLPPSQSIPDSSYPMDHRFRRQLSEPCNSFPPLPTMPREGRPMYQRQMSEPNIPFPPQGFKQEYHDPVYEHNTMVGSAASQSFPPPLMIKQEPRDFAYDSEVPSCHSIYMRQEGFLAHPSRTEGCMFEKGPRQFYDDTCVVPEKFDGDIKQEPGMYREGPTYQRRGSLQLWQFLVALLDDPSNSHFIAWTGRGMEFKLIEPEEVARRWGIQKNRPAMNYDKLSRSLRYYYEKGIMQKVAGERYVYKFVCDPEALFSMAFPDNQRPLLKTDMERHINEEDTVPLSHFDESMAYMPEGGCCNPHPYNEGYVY
Chain of ELF1 (P32519 whole entry): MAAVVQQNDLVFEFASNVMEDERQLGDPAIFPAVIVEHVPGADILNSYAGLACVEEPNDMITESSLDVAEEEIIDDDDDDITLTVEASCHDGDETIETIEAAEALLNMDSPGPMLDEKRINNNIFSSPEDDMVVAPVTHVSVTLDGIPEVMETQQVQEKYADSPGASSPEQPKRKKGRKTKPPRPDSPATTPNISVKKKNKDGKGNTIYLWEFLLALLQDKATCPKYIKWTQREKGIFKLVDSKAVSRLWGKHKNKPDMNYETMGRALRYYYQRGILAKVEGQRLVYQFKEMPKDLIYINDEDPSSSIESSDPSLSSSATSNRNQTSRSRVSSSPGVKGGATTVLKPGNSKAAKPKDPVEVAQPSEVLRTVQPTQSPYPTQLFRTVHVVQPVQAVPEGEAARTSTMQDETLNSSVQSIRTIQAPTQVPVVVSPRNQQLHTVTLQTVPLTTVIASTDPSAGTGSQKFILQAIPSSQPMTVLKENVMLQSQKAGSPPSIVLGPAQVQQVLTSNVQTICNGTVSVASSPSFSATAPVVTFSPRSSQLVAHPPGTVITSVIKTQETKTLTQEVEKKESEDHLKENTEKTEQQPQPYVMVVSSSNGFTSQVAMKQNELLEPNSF
Chain of ELF4 (Q99607 whole entry): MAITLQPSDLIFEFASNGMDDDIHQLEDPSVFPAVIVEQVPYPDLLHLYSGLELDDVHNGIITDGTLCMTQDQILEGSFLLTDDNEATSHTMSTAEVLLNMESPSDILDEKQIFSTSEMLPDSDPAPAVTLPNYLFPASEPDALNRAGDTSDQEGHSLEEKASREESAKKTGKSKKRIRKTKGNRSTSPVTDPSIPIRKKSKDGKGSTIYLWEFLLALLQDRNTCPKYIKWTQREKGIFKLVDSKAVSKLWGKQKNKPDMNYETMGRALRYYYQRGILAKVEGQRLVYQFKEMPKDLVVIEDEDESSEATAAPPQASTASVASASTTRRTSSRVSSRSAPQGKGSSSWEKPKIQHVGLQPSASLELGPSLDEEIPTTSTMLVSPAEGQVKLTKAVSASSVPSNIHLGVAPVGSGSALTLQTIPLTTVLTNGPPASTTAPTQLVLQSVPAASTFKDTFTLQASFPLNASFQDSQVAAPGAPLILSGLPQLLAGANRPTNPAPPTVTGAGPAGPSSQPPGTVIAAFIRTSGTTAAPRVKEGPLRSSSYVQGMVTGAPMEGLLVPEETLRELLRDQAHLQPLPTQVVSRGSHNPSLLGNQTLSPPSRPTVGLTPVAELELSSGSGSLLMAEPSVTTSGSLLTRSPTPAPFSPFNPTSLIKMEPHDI
Chain of SPIB (Q01892 whole entry): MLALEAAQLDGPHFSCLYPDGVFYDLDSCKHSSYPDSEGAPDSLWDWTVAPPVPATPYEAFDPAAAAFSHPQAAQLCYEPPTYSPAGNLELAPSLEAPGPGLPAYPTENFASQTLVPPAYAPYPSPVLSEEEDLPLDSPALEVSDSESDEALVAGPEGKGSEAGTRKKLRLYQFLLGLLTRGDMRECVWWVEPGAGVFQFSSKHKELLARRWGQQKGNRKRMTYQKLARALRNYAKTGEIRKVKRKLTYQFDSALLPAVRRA

On to TCAGCC, for which the binding signal is 1 fold enrichment (6-mer frequency, TF over GST control) with FLI1; 1.11 fold enrichment (6-mer frequency, TF over GST control) with ELK1; 1.06 fold enrichment (6-mer frequency, TF over GST control) with GABPA; 1.05 fold enrichment (6-mer frequency, TF over GST control) with SPIB; 1.13 fold enrichment (6-mer frequency, TF over GST control) with ELK3; 1.11 fold enrichment (6-mer frequency, TF over GST control) in the experiment with ELF4. Further, the binding signal in the experiment with ELK4 is 1.02 fold enrichment (6-mer frequency, TF over GST control); in the experiment with ETV2, 1.03 fold enrichment (6-mer frequency, TF over GST control); with ELF3, 1 fold enrichment (6-mer frequency, TF over GST control); with ETV1 it was 1.02 fold enrichment (6-mer frequency, TF over GST control); in the experiment with ETV3L, 1.02 fold enrichment (6-mer frequency, TF over GST control); with ETS2, 1 fold enrichment (6-mer frequency, TF over GST control). The binding signal with ETV6 is 1.01 fold enrichment (6-mer frequency, TF over GST control).

GCCGTC: the binding signal was 1.04 fold enrichment (6-mer frequency, TF over GST control) in the experiment with FLI1; 1.03 fold enrichment (6-mer frequency, TF over GST control) with ELK1; 1.02 fold enrichment (6-mer frequency, TF over GST control) in the experiment with ELF1; 1.1 fold enrichment (6-mer frequency, TF over GST control) in the experiment with EHF; 1.1 fold enrichment (6-mer frequency, TF over GST control) in the experiment with ELK4; 1.03 fold enrichment (6-mer frequency, TF over GST control) with ETV2. Besides, the binding signal in the experiment with ELF3 is 1.17 fold enrichment (6-mer frequency, TF over GST control); in the experiment with ETV7, 1.03 fold enrichment (6-mer frequency, TF over GST control).
